From PubChem BioAssay AID602365 (National Center for Advancing Translational Sciences (NCATS), 2012)
Results filed as inconclusive are left out. Active and inactive are the calls of the source. Calls come from the whole dose curve; as a rule, active = well fitted inhibition curve with a large enough effect; inconclusive = small, poorly fitted or top-dose-only effect; inactive = flat fitted curve, though single readings scatter.

Biological target: Luciferin 4-monooxygenase (Photinus pyralis) (UniProt P08659)
Sequence (P08659 whole entry, looked up): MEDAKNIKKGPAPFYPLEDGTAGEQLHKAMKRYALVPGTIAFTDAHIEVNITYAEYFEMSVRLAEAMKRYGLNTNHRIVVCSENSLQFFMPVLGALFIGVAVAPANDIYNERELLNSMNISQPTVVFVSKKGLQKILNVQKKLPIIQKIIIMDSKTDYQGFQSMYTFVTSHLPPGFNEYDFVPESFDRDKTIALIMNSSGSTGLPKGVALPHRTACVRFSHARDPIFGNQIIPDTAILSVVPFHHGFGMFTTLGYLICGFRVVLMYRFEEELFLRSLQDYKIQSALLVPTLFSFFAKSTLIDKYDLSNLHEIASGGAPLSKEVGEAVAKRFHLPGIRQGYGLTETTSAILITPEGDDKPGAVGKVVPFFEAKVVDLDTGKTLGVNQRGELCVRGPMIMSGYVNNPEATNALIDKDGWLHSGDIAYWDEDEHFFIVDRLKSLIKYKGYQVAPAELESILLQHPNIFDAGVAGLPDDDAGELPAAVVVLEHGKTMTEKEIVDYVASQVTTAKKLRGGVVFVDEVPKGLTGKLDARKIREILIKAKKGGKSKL
Experiment: FLuc inhibitory activity for the follow-up compounds in a biochemical assay with 1mM D-luciferin
Conditions: purified FLuc, luminescence; series mostly up to 57.5 µM
From the text: NCGC Assay Overview: Firefly (Photinus pyralis) luciferase is one of the most commonly used transcriptional reporters. It is considered one of the more dynamically responsive reporters - that is, responsive to changes in reporter transcription - as it requires no post-translational modifications and is enzymatically active directly after protein synthesis (Wood, 1998). With no endogenous expression in mammalian cells and without the requirement of external excitation, it offers very little background signal, thus generally providing excellent signal to background for most assays. Previous profiling work to determine the prevalence of compounds that affect FLuc enzymatic activity (PubChem AID 411) identified that ~3% of the MLSMR library (then at ~72K) inhibited FLuc. […] Of the compounds identified in this profile that inhibited FLuc, 151 compounds were selected for further analysis, in an effort to better understand their mode of inhibiting FLuc. The assay described here was to determine the activity of the compounds in a FLuc assay that contained a KM concentration of ATP and a high concentration (1mM) of D-luciferin.
NCGC Assay Protocol Summary: Reagents: 50mM Tris acetate, pH 7.5; 10mM Mg acetate; 1mM D-luciferin (Sigma #L9504); 10uM ATP; 0.01% Tween-20; 0.05% BSA; 10nM P. pyralis luciferase (Sigma #L9506) Control compounds used were two known firefly luciferase inhibitors (3-(5-(3-chlorophenyl)-1,2,4-oxadiazol-3-yl)benzoic acid and 5-(2-fluorophenyl)-3-phenyl-1,2,4-oxadiazole), and DMSO. Three microliters containing firefly luciferase substrates in buffer (final concentrations: 50mM Tris acetate, pH 7.5, 10mM Mg acetate, 0.01% Tween-20, 0.05% BSA, 1mM D-luciferin, 10uM ATP) are dispensed into each well of a Greiner white, solid-bottom 1536-well format plate using a flying reagent dispenser (FRD). These assay plates were then treated with 23nL of compound or DMSO using a Kalypsys pin tool, which allows for delivery of a 12-point intraplate titration of each compound to the assay plate (quantitative HTS), with a final compound concentrations ranging from approximately ~60uM to 0.3nM. One microliter of firefly luciferase in […] Tris-acetate buffer was then delivered by FRD to each well for a final enzyme concentration of 10nM. Luciferase activity was then measured using a ViewLux CCD imager (PerkinElmer), with an average exposure time of 2-30 seconds (2X binning, medium/high gain).

SMILES	Potency
COc1cc(OC)cc(C(=O)Nc2ccc(-c3nc4ccccc4s3)c(C)c2)c1	inactive
CCOc1ccc2nc(NC(=O)c3ccccc3)sc2c1	1.46 µM (active)
Cc1ccc(C(=O)Nc2cccc(C(=O)O)c2)cc1	4.11 µM (active)
O=C(Nc1ccccc1C(=O)O)c1ccc(NC(=O)C2CCCO2)cc1 (stereo not given)	20.6 µM (active)
O=C(O)c1cccc(NC(=O)c2ccc(Cl)c(S(=O)(=O)N3CCCCCC3)c2)c1	3.26 µM (active)
COc1c(C)cccc1C(=O)Nc1ccc(-c2nc3ccccc3s2)c(Cl)c1	inactive
Nc1ccc(C(=O)Nc2ccccc2C(=O)O)cc1	20.6 µM (active)
Cc1ccc2sc(-c3ccc(NC(=O)c4cc(-n5cnnc5)ccc4Cl)cc3)nc2c1	18.3 µM (active)
O=C(COC(=O)c1ccccc1[N+](=O)[O-])c1ccc2c(c1)OCO2	0.0461 µM (active)
O=C(Nc1ccccc1-c1nc2ccccc2s1)c1ccc(Br)o1	inactive
Cc1ccc2nc(-c3ccc(N)cc3)sc2c1	0.517 µM (active)
COc1ccc(NS(=O)(=O)c2cccc(C(=O)Nc3ccccc3C(=O)O)c2)cc1	inactive
CCOc1ccc2nc(NC(=O)c3cc([N+](=O)[O-])ccc3N3CCOCC3)sc2c1	inactive
O=C(Nc1c(Cl)cc(Cl)cc1-c1nc2ccccc2s1)c1ccc(Br)o1	inactive
COc1cc(OC)cc(C(=O)Nc2ccccc2-c2nc3ccccc3s2)c1	inactive
Cc1ccc(C(=O)O/N=C(\N)c2ccccn2)cc1	0.183 µM (active)
Cc1ccc(NS(=O)(=O)c2ccc(Cl)c(C(=O)Nc3cccc(C(=O)O)c3)c2)cc1	inactive
CCCOc1cccc(C(=O)Nc2ccc(-c3nc4ccccc4s3)c(Cl)c2)c1	inactive
Cc1ccc(S(=O)(=O)N2CCOCC2)cc1C(=O)Nc1ccccc1C(=O)O	inactive
Cc1cccc(NS(=O)(=O)c2cccc(C(=O)Nc3cccc(C(=O)O)c3)c2)c1	inactive

SMILES	Potency
Nc1ccc2nc(-c3ccccc3)sc2c1	0.919 µM (active)
C/C(=N\NC(=O)c1ccccc1NC(=O)c1ccc(Cl)cc1)c1ccncc1	0.0517 µM (active)
O=C(O)c1cccc(NC(=O)c2ccccc2NC(=O)c2ccco2)c1	inactive
O=C(Nc1ccccc1C(=O)O)c1ccc(Cl)c(S(=O)(=O)N2CCOCC2)c1	18.3 µM (active)
Cc1ccc(C(=O)Nc2ccccc2C(=O)O)cc1S(=O)(=O)N1CCCCCC1	5.17 µM (active)
COc1ccc2nc(NC(=O)c3ccc([N+](=O)[O-])o3)sc2c1	5.8 µM (active)
Cc1ccc(C(=O)Nc2ccc(C(=O)O)cc2)cc1S(=O)(=O)Nc1ccccc1	inactive
COc1ccc(C(=O)Nc2nc3ccc(OC)cc3s2)cc1	5.17 µM (active)
Cc1ccc(S(=O)(=O)N2CCN(C(=O)c3ccccc3-c3nc4ccccc4s3)CC2)c(C)c1	inactive
O=C(Nc1ccccc1C(=O)O)c1cc(S(=O)(=O)Nc2ccccc2)ccc1Cl	inactive
O=C(Nc1ccccc1C(=O)O)c1cccc(NC(=O)c2ccc(Br)o2)c1	20.6 µM (active)
CCOc1ccc(C(=O)Nc2cccc(C(=O)O)c2)cc1Cl	6.51 µM (active)
Cc1c(NC(=O)C(C)(C)C)cccc1-c1nc2ccccc2s1	10.3 µM (active)
CCOc1c(Cl)cc(C(=O)Nc2ccccc2C(=O)O)cc1Cl	16.3 µM (active)
COc1ccc2nc(NC(=O)c3nc(S(=O)(=O)Cc4ccc(C)cc4)ncc3Cl)sc2c1	inactive
COc1ccc(C(=O)Nc2ccccc2C(=O)Nc2ccccc2C(=O)O)cc1	1.63 µM (active)
Cc1ccc(C(=O)Nc2cccc(C(=O)O)c2)cc1S(=O)(=O)N1CCCC1	4.61 µM (active)
COc1cc(OC)cc(-c2nc3ccccc3s2)c1	18.3 µM (active)
CC(=O)Oc1ccc(C(=O)Nc2ccccc2C(=O)Nc2cccc(C(=O)O)c2)cc1	16.3 µM (active)
COc1ccc2nc(NC(=O)CCc3ccc(OC)c(OC)c3)sc2c1	inactive
